Test results: PubChem BioAssay (NCI)
Compounds without any hit were thinned out: in the full panel of roughly 83,000, 20% have a hit.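 Testing used 96-well plates and a 48-hour single-concentration exposure. Example: -40 means 40% of the starting cells died.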 Values without a mark were called inactive. Calls of active or inactive are those of the source. The calls were made as follows: active = growth percent below 10; inactive = the rest.

Assays:
Experiment in all cases: NCI-60 one-dose screen, 48 h (100 = growth as untreated, 0 = no growth, -100 = all killed)
[1] = system: SR leukemia; conditions: 10 µM unless noted
[2] = system: RPMI-8226 leukemia; conditions: 10 µM unless noted
[3] = system: OVCAR-8 ovarian; conditions: 10 µM unless noted
[4] = system: OVCAR-5 ovarian; conditions: 10 µM unless noted
[5] = system: OVCAR-4 ovarian; conditions: 10 µM unless noted
[6] = system: SK-OV-3 ovarian; conditions: 10 µM unless noted
[7] = system: IGROV1 ovarian; conditions: 10 µM unless noted
[8] = system: OVCAR-3 ovarian; conditions: 10 µM unless noted
[9] = system: HS 578T breast; conditions: 10 µM
[10] = system: NCI/ADR-RES ovarian; conditions: 10 µM unless noted
[11] = system: T-47D breast; conditions: 10 µM unless noted
[12] = system: BT-549 breast; conditions: 10 µM unless noted
[13] = system: MDA-MB-435 melanoma; conditions: 10 µM unless noted
[14] = system: SW-620 colon; conditions: 10 µM unless noted
[15] = system: MCF7 breast; conditions: 10 µM unless noted
[16] = system: HCT-116 colon; conditions: 10 µM unless noted
[17] = system: HCC-2998 colon; conditions: 10 µM
[18] = system: KM12 colon; conditions: 10 µM unless noted

SMILES: COc1ccc(C(=O)N2c3ccccc3Sc3ccccc32)c(F)c1
- growth [1]: 23%
- growth [2]: 18.6%
- growth [3]: 32.3%
- growth [4]: 62.1%
- growth [5]: 49.2%
- growth [6]: 38.3%
- growth [7]: 54.8%
- growth [8]: -7.19% (active)
- growth [9]: 15.9%
- growth [10]: 1.71% (active)
- growth [11]: 40.2%
- growth [12]: 22.7%
- growth [13]: -37.6% (active)
- growth [14]: 15%
- growth [15]: 24.2%
- growth [16]: 20.1%
- growth [17]: 30.3%
- growth [18]: 22.7%

SMILES: O=[N+]([O-])c1cc(Br)cc2c1[nH]c1ccc(Br)cc12
- growth [1]: 77.2%
- growth [2]: 78.2%
- growth [3]: 57.7%
- growth [4]: 80.4%
- growth [5]: -26.5% (active)
- growth [6]: 34.5%
- growth [7]: 36.6%
- growth [8]: 43.3%
- growth [9]: 65.4%
- growth [10]: 70.4%
- growth [11]: 42.9%
- growth [13]: 86.4%
- growth [14]: 67%
- growth [15]: 45.8%
- growth [16]: 36.6%
- growth [17]: 94.3%
- growth [18]: 71.4%

SMILES: O=C1OCC2=C1C(c1cccc(F)c1)c1cc3c(cc1N2CCO)OCCO3 (configuration not stated)
- growth [1]: 12.3%
- growth [2]: 22.1%
- growth [3]: 24.4%
- growth [4]: 30.8%
- growth [5]: 45%
- growth [6]: 27.1%
- growth [7]: 26.3%
- growth [8]: -13.9% (active)
- growth [9]: 31.4%
- growth [10]: 6.36% (active)
- growth [11]: 46.8%
- growth [13]: -40.7% (active)
- growth [14]: 26.8%
- growth [15]: 15.6%
- growth [16]: 11.2%
- growth [17]: 8.09% (active)
- growth [18]: 14%

SMILES: CN1CCN(Cc2ccc(NC(=O)c3[nH]ncc3Nc3ncnc4sc5c(c34)CCCC5)cc2)CC1
- growth [1]: -54.3% (active)
- growth [2]: -32.1% (active)
- growth [3]: -39.6% (active)
- growth [4]: -86.8% (active)
- growth [5]: -41.4% (active)
- growth [6]: -5.01% (active)
- growth [7]: -60.9% (active)
- growth [8]: -83.8% (active)
- growth [9]: -32.5% (active)
- growth [10]: -61.7% (active)
- growth [11]: 9.76% (active)
- growth [13]: -89% (active)
- growth [14]: -52% (active)
- growth [15]: -67.2% (active)
- growth [16]: -96% (active)
- growth [17]: -74.9% (active)
- growth [18]: -64.3% (active)

SMILES: CCOC(=O)C1=C(C)N=C2Sc3cccc(OC)c3N2[C@H]1c1ccccn1
- growth [1]: 96.9%
- growth [2]: 106%
- growth [3]: 97%
- growth [4]: 110%
- growth [5]: 96.3%
- growth [6]: 99.5%
- growth [7]: 101%
- growth [8]: 107%
- growth [9]: 91.9%
- growth [10]: 96.4%
- growth [11]: 96.5%
- growth [12]: 101%
- growth [13]: 110%
- growth [14]: 102%
- growth [15]: 97%
- growth [17]: 93.2%
- growth [18]: 96.6%

SMILES: CCOc1ccc(N=C(C)Nc2ccc(OCC)cc2)cc1
- growth [1]: 84.5%
- growth [2]: 116%
- growth [3]: 106%
- growth [4]: 104%
- growth [5]: 104%
- growth [6]: 121%
- growth [7]: 106%
- growth [8]: 133%
- growth [9]: 106%
- growth [10]: 101%
- growth [11]: 105%
- growth [13]: 115%
- growth [14]: 104%
- growth [15]: 102%
- growth [16]: 104%
- growth [17]: 104%
- growth [18]: 117%

SMILES: N#CC(C#N)=NO
- growth [1]: 97.1%
- growth [2]: 101%
- growth [3]: 103%
- growth [4]: 104%
- growth [5]: 113%
- growth [6]: 89.1%
- growth [7]: 101%
- growth [8]: 111%
- growth [9]: 99.6%
- growth [10]: 100%
- growth [11]: 102%
- growth [12]: 103%
- growth [14]: 100%
- growth [15]: 96.1%
- growth [16]: 92.5%
- growth [17]: 96.3%
- growth [18]: 103%

SMILES: Cc1ccc(-[n+]2c3cc(N)c(C)cc3nc3cc(C)c(Nc4ccccc4)cc32)cc1
- growth [1]: -39.1% (active)
- growth [2]: -36.5% (active)
- growth [3]: -6.17% (active)
- growth [4]: -61.3% (active)
- growth [5]: -38.7% (active)
- growth [6]: -90.4% (active)
- growth [7]: -59.5% (active)
- growth [8]: -97.4% (active)
- growth [9]: 18.8%
- growth [10]: -21.8% (active)
- growth [11]: -74.7% (active)
- growth [13]: -73.6% (active)
- growth [14]: -71.8% (active)
- growth [15]: -81.8% (active)
- growth [16]: -100% (active)
- growth [17]: -98% (active)
- growth [18]: -92.7% (active)

SMILES: CO[C@H](C(=O)N[C@@H](CCCCNC(=O)OCc1ccccc1)C(=O)OC(C)(C)C)[C@@H]1Cc2cc3cc(OC4CC(OC5CC(O)C(O)C(C)O5)C(O)C(C)O4)c(C)c(O)c3c(O)c2C(=O)[C@H]1OC1CC(OC2CC(OC3CC(C)(O)C(O)C(C)O3)C(O)C(C)O2)C(O)C(C)O1 (some centres not stated)
- growth [1]: 7.17% (active)
- growth [2]: -5.01% (active)
- growth [3]: 12.9%
- growth [4]: -77.9% (active)
- growth [5]: 43.1%
- growth [6]: -52.7% (active)
- growth [7]: 22.2%
- growth [8]: 24.8%
- growth [9]: -16.4% (active)
- growth [10]: 73.2%
- growth [11]: 7.2% (active)
- growth [13]: -69.8% (active)
- growth [14]: 3.71% (active)
- growth [15]: 3.56% (active)
- growth [16]: -63.9% (active)
- growth [17]: -5.55% (active)
- growth [18]: -62.7% (active)

SMILES: Nc1c(C(=O)c2ccccc2)sc2nc(-c3cccs3)ccc12
- growth [1]: 30.5%
- growth [2]: 21.4%
- growth [3]: 28.9%
- growth [4]: 66.9%
- growth [5]: 57.3%
- growth [6]: 35.4%
- growth [7]: 46.5%
- growth [8]: 9.4% (active)
- growth [9]: 34.3%
- growth [10]: 3.97% (active)
- growth [11]: 41.8%
- growth [12]: 59.6%
- growth [13]: -5.48% (active)
- growth [14]: 28.4%
- growth [15]: 34.2%
- growth [17]: 32.3%
- growth [18]: 28.3%

SMILES: C[N+](C)(CCOC(c1ccccc1)c1ccccc1)CC(=O)OCc1ccccc1
- growth [1]: 115%
- growth [2]: 111%
- growth [3]: 106%
- growth [4]: 103%
- growth [5]: 93.5%
- growth [6]: 106%
- growth [7]: 106%
- growth [8]: 103%
- growth [9]: 108%
- growth [10]: 105%
- growth [11]: 120%
- growth [13]: 97.9%
- growth [14]: 108%
- growth [15]: 97%
- growth [16]: 105%
- growth [17]: 106%
- growth [18]: 99.9%

SMILES: NC(=O)c1n[nH]n2c1nc(=O)c1c3c(sc12)CCCC3
- growth [1]: 101%
- growth [2]: 94.2%
- growth [3]: 101%
- growth [4]: 111%
- growth [5]: 118%
- growth [6]: 105%
- growth [7]: 104%
- growth [8]: 107%
- growth [9]: 110%
- growth [10]: 106%
- growth [11]: 96.2%
- growth [13]: 117%
- growth [14]: 100%
- growth [15]: 92.3%
- growth [16]: 104%
- growth [17]: 104%
- growth [18]: 104%

SMILES: CCc1nc2cc(/C=C/C(=O)NO)ccc2c(=O)n1CCc1ccc(F)cc1
- growth [1]: 10.7%
- growth [2]: 6.42% (active)
- growth [3]: 5.85% (active)
- growth [4]: 25.7%
- growth [5]: 25.4%
- growth [6]: -16.3% (active)
- growth [7]: 28%
- growth [8]: -13.5% (active)
- growth [9]: 52.6%
- growth [10]: 4.25% (active)
- growth [11]: -0.122% (active)
- growth [13]: 17.3%
- growth [14]: 6.35% (active)
- growth [15]: 10.2%
- growth [16]: 3.23% (active)
- growth [17]: 32.4%
- growth [18]: 12%

SMILES: COc1cc(-c2nc(C(=O)NCC(=O)O)nn2-c2ccc(Cl)cc2)cc(OC)c1OC
- growth [1]: 106%
- growth [2]: 99%
- growth [3]: 102%
- growth [4]: 105%
- growth [5]: 105%
- growth [6]: 98.7%
- growth [7]: 105%
- growth [8]: 107%
- growth [9]: 106%
- growth [10]: 105%
- growth [11]: 99.5%
- growth [12]: 106%
- growth [13]: 108%
- growth [14]: 108%
- growth [15]: 96.3%
- growth [17]: 100%
- growth [18]: 96.3%

SMILES: Brc1ccc([I+]c2ccc(Br)cc2)cc1
- growth [1]: 3.44% (active)
- growth [2]: 7.72% (active)
- growth [3]: 11.6%
- growth [4]: 61%
- growth [5]: 22.3%
- growth [6]: 43.6%
- growth [7]: 26.2%
- growth [8]: 61.6%
- growth [9]: 69.7%
- growth [10]: 98.9%
- growth [11]: 16.4%
- growth [13]: 19.5%
- growth [14]: 17.8%
- growth [15]: 7.26% (active)
- growth [16]: 8.91% (active)
- growth [17]: 25%
- growth [18]: 3.55% (active)

SMILES: O=C1CCC(=O)CC1
- growth [1]: 97.4%
- growth [2]: 110%
- growth [3]: 101%
- growth [4]: 92.3%
- growth [5]: 113%
- growth [6]: 112%
- growth [7]: 96.3%
- growth [8]: 117%
- growth [9]: 103%
- growth [10]: 104%
- growth [11]: 102%
- growth [13]: 102%
- growth [14]: 103%
- growth [15]: 101%
- growth [16]: 109%
- growth [17]: 99.9%
- growth [18]: 106%

SMILES: CCCCn1c(C)nc2ccc(Nc3nc(N4CCN(C)CC4)nc4nc[nH]c34)cc21
- growth [1]: 84%
- growth [2]: 88.2%
- growth [3]: 91.8%
- growth [4]: 95.6%
- growth [5]: 97.8%
- growth [6]: 104%
- growth [7]: 94.1%
- growth [8]: 99.2%
- growth [9]: 86.8%
- growth [10]: 104%
- growth [11]: 80.3%
- growth [12]: 97.5%
- growth [13]: 94.3%
- growth [14]: 91.8%
- growth [15]: 83%
- growth [17]: 83.6%
- growth [18]: 93.6%

SMILES: c1ccc2c(c1)CCN(NCCN1CCCC1)C2
- growth [1]: 103%
- growth [2]: 95.5%
- growth [3]: 101%
- growth [4]: 94.7%
- growth [5]: 106%
- growth [6]: 84.6%
- growth [7]: 96.3%
- growth [8]: 99.9%
- growth [9]: 85.6%
- growth [10]: 96.1%
- growth [11]: 91.4%
- growth [12]: 99.8%
- growth [14]: 94.8%
- growth [15]: 96.5%
- growth [16]: 85.6%
- growth [17]: 95%
- growth [18]: 100%
